Screening results as filed in PubChem.
Only a selection was taken, and hits are over-represented in it overall.
LmPK inh: LmPK (Leishmania mexicana) enzyme inhibition; hit rate 0.37% among 290,000; Potency, µM (highest dose often 57.5 µM), inactives show top-dose activity change, negative = inhibition, usual class: inhibitors; AID 1721; purified LmPK, Kinase-Glo ATP luminescence, 1 h; Q27686; also: potency is read from the fitted curve at half-maximal effect; % is scaled to controls: 0 for no effect and ±100 for the full control effect
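ATP generated from ADP (0.1 mM) and PEP (0.5 mM) by 0.1 nM LmPK over 1 h at room temperature (pH 7.2 imidazole buffer) was detected by coupled luciferase luminescence. Values were normalized to uninhibited and no-enzyme wells.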
FBPA Giardia inh: blocks Giardia fructose-bisphosphate aldolase activity | Potency, µM (doses to about 59.6 µM), for inactives: at the top dose activity, negative = inhibition, hits mostly inhibitors | A8B2U2 | purified Giardia FBPA | hit rate 0.71% among 290,000; also: potency is read from the fitted curve at half-maximal effect; % is scaled to controls: 0 for no effect and ±100 for the full control effect; nearly all actives have a fitted effect of over 55% in size
Target sequence (A8B2U2 whole entry, looked up): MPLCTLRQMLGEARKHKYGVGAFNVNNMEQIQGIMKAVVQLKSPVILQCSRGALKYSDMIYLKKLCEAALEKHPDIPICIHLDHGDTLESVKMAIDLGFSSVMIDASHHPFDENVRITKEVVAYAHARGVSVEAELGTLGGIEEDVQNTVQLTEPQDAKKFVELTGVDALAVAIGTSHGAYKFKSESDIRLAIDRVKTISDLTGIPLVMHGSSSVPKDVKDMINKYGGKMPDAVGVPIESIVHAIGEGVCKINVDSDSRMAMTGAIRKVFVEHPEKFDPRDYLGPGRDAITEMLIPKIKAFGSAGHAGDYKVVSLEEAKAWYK
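Giardia FBPA (40 nM reagent) was preincubated 10 min at RT with compound (up to 57.5 uM final), then substrate plus GAPDH/TPI/NAD/arsenate coupling system with diaphorase/resazurin was added; resorufin fluorescence (525/598 nm) was read after 20 min.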
TbPYK inhibitor: blocks Trypanosoma brucei pyruvate kinase. TbPYK enzyme, Kinase-Glo Plus ATP luminescence, 45 min. Potency, µM (top dose mostly 76.8 µM), inactives show at the top dose activity, negative = inhibition, hits mostly inhibitors. hit rate 0.12% among 410,000; also: potency is read from the fitted curve at half-maximal effect; % is scaled to controls: 0 for no effect and ±100 for the full control effect; nearly all actives have a fitted effect of over 50% in size
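Glycolytic pyruvate kinase of T. brucei was incubated with substrate, test compound and 130 uM ADP for 45 minutes at room temperature. Luminescent Kinase-Glo Plus signal was measured after 10 minutes.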
Sm TGR block: inhibitors of Schistosoma mansoni thioredoxin glutathione reductase. AID 485364. Potency, µM (doses to about 114 µM), for inactives: at the highest dose activity change, negative = inhibition, most hits filed as inhibitors. hit rate 3% among 360,000. purified TGR, DTNB reduction, TNB absorbance 405 nm. Q962Y6; also: potency is read from the fitted curve at half-maximal effect; % is scaled to controls: 0 for no effect and ±100 for the full control effect; nearly all actives have a fitted effect of over 60% in size
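TGR 20 nM + NADPH 100 uM (dispensed conc.), cpd preinc 15 min RT; start with NADPH (500 uM addition) then DTNB (15 mM addition). Kinetic TNB absorbance, 405 nm filter. Four-parameter Hill fit across titration.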
CHX counter: affects cycloheximide protein synthesis inhibition readout, counter-screen | cell reporter, cycloheximide protein synthesis inhibition counterscreen | max response, % | hit rate 12% among 300,000; in the data active = max response mostly above about 13%, no sharp cut-off; inactive = mostly below about 14%; also: read at 38.3 µM for the half of the compounds with a filed dose; 0% is about no effect
Shiga inhibitor: Shiga toxin inhibition. hit rate 9.2% among 290,000. Vero cells, Shiga toxin protein synthesis inhibition reporter. inhibition, % at 38.7 µM; in the data active = inhibition mostly above about 28%, no sharp cut-off; inactive = mostly below about 43%; also: 0% is about no effect
An asterisk follows results filed as active; ? = inconclusive; . = no result given; [ ] = dose if it differs, or a comment. Unless noted, calls follow the shape of the dose curve; as a rule, active = well fitted curve in the direction sought with a large enough effect; inconclusive = small, poorly fitted or top-dose-only effect, or another doubt; inactive = no such curve, though single readings can be large; an effect the other way counts as inactive or inconclusive.

SMILES	LmPK inh	FBPA Giardia inh	TbPYK inhibitor	Sm TGR block	CHX counter	Shiga inhibitor
COCCNC(=O)c1cc(-c2ccc3c(c2)OCO3)on1	-13.2%	6.2%	-4.3%	-0.5%	28.5*	98.2*
S=C1NC[C@H](Cc2ccccc2)N1CC1CCN(CCCC2CCCC2)CC1	.	.	1.9%	.	.	.
CN(C)CCCn1c(=O)n(Cc2ccco2)c(=O)c2c3c(sc21)CCCCC3	0.4%	-1.9%	?	35.5µM*	1.8	-1.8
N#Cc1cccc(NC(=O)N2CCC3(CC2)CCN(C(=O)c2cccc(F)c2)CC3)c1	.	9.6%	0.0%	.	.	.
Cc1ccc(OCc2cc(C(=O)N3CCCC(C)C3)no2)cn1 (configuration not stated)	.	.	1.8%	.	.	.
Cc1ccnc(NCc2cc(C)ccc2O)c1	-0.3%	4.3%	-5.6%	7.4%	18.8*	.
COC(=O)CC1C(C)(C)C(OC(C)=O)[C@@]2(O)C=C3C4CC(=O)OC(c5ccoc5)[C@]4(C)CCC3[C@@]1(C)C2=O (some centres not stated)	.	5.7%	.	.	.	.
COc1ccc(NC(=O)c2ccc(N3CCOCC3)nc2)cc1	-12.4%	.	-4.1%	-11.8%	-4.5	-3.8
CN(CCC#N)C(=O)CSc1ncnc2sc(-c3ccccc3)cc12	6.0%	0.2%	-3.0%	-22.8%	31.2*	62.5*
CCN(CC)CCOc1ccc(Nc2ncc3cc(-c4c(Cl)cccc4Cl)c(=O)n(C)c3n2)cc1	.	.	4.1%	.	.	.
CCOc1ccc(C(=O)Nc2nc(C)cc(C)n2)cc1[N+](=O)[O-]	0.0%	2.1%	-4.3%	-5.0%	-4.0	2.9
O=C(NNC(=O)c1ccccc1Cl)c1ccco1	-6.1%	0.4%	8.4%	2.5%	17.3*	42.0
C/C(CC(=O)Nc1ccc(Cl)cc1)=N\NC(=O)C(=O)N1CCCCC1	1.2%	1.8%	-4.6%	0.0%	16.1*	52.1*
O=c1[nH]cnc2c1cnn2Cc1ccccc1Cl	-1.3%	-1.7%	-5.0%	-2.6%	-0.9	-6.5
COc1ccc(NC(=O)c2ccc(NC(=O)COC(=O)CC(NC(=O)c3ccccc3Cl)c3ccccc3)cc2)cc1 (configuration not stated)	1.8%	-3.8%	-8.6%	-9.5%	21.6*	49.0
COc1ccc(-c2nc(N/N=C(\C)c3ccc(O)cc3)c3ccccc3n2)cc1	0.5%	-24.4%	3.8%	14.2%	29.0*	71.5*
O=C(Nn1cnnc1)c1cc2c(s1)CCCCC2	-12.5%	-5.5%	-3.7%	-4.2%	2.4	42.4
O=C(NCCc1ccc(Cl)cc1)C(=O)NCC(c1cccs1)S(=O)(=O)c1ccccc1 (configuration not stated)	.	.	1.5%	-34.6%	.	.
O=C(NCCCN1CCCCCC1)c1cc2c(=O)oc3ccccc3c2s1	2.7%	-8.6%	-0.2%	50.1µM*	-2.4	-7.6
CC1CC(=O)c2cnc(Nc3ccccc3)nc2C1 (configuration not stated)	-12.0%	2.4%	-3.3%	6.6%	47.7*	55.3
CCOc1ccccc1NC(=O)COC(=O)COc1cccc2c1OC(C)(C)C2	.	.	8.1%	.	.	.
CC1CC(C)CN(C(=O)CSCC(=O)Nc2nc(-c3cccs3)cs2)C1 (configuration not stated)	0.3%	-6.1%	-6.0%	1.0%	2.1	41.4
CN(C)c1cc(-c2ccc(Cl)cc2)oc(=O)c1Cl	4.4%	-13.2%	8.4%	-21.2%	2.6	-5.2
COc1ccccc1NCc1nnc(-c2ccccc2)o1	0.2%	-0.9%	0.2%	0.0%	20.4*	13.9
COc1ccc(C(=O)N2CCC3(CC2)CCN(c2cccc(-c4ccccc4)c2)CC3)cc1	.	-0.8%	7.9%	.	.	.
CCCN1CCC(=O)N(CCSc2ccc(Br)cc2)CC1	.	2.6%	.	.	35.2*	56.0*
Cc1nc2cnc(N(C)C)nc2n(Cc2ccc(F)cc2)c1=O	.	-0.5%	0.0%	.	.	.
